The values below come from PubChem BioAssay.

Active and inactive are the calls of the source.

Assay [1] has as its target Albumin (Bos taurus) (UniProt P02769). Briefly: compounds binding labelled BSA control protein – biochemical, small-molecule microarray, Alexa647 label, 635/667 nm fluorescence, artefact control for SMM control protein annotation, profiling panel (AID 1118).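 Also: score merges 667 nm emission intensity and signal-to-noise per printed compound spot.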 Particulars: BSA-A647 binding, fluorescence 635 nm, higher = more signal.
Assay [2] in a line: probe aXIP binding to arrayed compounds – biochemical, NeuroSMM set, 635/667 nm fluorescence, primary screen (AID 1119).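 Also: probe is the protein aXip251-270 applied at 1 µg/mL to compound-printed slides; binding of probe to printed compounds measured as 667 nm fluorescence plus signal to noise.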 Particulars: small-molecule microarray, higher = more signal, called active from +8 up or from −8 down.
A short description of assay [3]: probe aNOTCH3 binding on compound microarray – biochemical, small-molecule microarray, 635/667 nm fluorescence, primary screen (AID 1120).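 Also: probe is a biotin-tagged antibody raised against NOTCH3 rather than NOTCH3 protein; score merges spot fluorescence near 667 nm with spot signal to noise.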 The settings on record: higher = more signal.
The nature of assay [4]: probe aNOTCH2 binding on compound microarray – biochemical, small-molecule microarray, 635/667 nm fluorescence, primary screen (AID 1121).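 Also: score merges feature fluorescence read at 667 nm with its signal to noise.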 The settings on record: higher = more signal.
Assay [5] deals with Carbonic anhydrase 2 (Homo sapiens) (UniProt P00918). The assay can be described thus: compounds binding carbonic anhydrase 2 – biochemical, small-molecule microarray, Alexa647-labelled CAII, profiling panel (AID 1122). The settings on record: CAII-A647 binding fluorescence, higher = more signal.
A short description of assay [6]: COS7 lysate on small-molecule microarray, probe aHis, 635 nm (AID 1123).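 Also: z-score combines 667nm fluorescence intensity with signal-to-noise per printed compound spot.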 Particulars: COS7 cell lysate, fluorescence, higher = more signal.
Assay [7] is described as follows: probe aLAP1 signal on lysate-treated microarray – cell lysate, small-molecule microarray, COS7 lysate, primary screen (AID 1124).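 Also: lysate comes from COS7 cells expressing LAP1 and is applied at 0.3 µg/mL; score merges spot fluorescence near 667 nm with signal-to-noise over triplicate slides.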 The settings on record: probe aLAP1, fluorescence, higher = more signal.
Assay [8] deals with Sam68 (KHDRBS1). Briefly: compounds binding KHDRBS1 protein – biochemical, small-molecule microarray, 635 nm fluorescence, primary screen (AID 1125).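 Also: score merges 667 nm channel intensity with signal to noise over triplicate slides.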 Particulars: higher = more signal.
Assay [9] relates to Chordin-like protein 2 (CHRDL2). The assay can be described thus: compounds binding chordin-like 2 – biochemical, small-molecule microarray, 635 nm fluorescence, primary screen (AID 1126).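 Also: printed compound slides probed with Chrdl2 protein at 4 µg/mL for 1 h at 4 C; score merges 667 nm emission intensity with signal to noise over three replicate slides.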 Particulars: fluorescence 635 nm, higher = more signal.
Assay [10] deals with Concanavalin-A (Canavalia ensiformis) (UniProt P02866). Briefly: compounds binding concanavalin A lectin – biochemical, small-molecule microarray, Alexa647 label, 635 nm, artefact control for SMM control protein annotation, primary screen (AID 1127).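 Also: z combines 667 nm emission intensity with signal-to-noise across three replicate slides.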 Particulars: ConA-A647 binding fluorescence, higher = more signal.
Concanavalin-A (Canavalia ensiformis), sequence (P02866 whole entry, looked up): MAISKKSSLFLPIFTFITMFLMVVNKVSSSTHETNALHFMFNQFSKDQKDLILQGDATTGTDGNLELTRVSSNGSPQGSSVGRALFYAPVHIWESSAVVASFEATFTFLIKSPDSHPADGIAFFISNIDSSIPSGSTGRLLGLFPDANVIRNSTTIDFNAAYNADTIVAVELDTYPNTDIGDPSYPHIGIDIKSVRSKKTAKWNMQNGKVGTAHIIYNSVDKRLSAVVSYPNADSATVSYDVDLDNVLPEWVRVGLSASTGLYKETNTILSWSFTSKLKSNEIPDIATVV

Albumin (Bos taurus), sequence (P02769 whole entry, looked up): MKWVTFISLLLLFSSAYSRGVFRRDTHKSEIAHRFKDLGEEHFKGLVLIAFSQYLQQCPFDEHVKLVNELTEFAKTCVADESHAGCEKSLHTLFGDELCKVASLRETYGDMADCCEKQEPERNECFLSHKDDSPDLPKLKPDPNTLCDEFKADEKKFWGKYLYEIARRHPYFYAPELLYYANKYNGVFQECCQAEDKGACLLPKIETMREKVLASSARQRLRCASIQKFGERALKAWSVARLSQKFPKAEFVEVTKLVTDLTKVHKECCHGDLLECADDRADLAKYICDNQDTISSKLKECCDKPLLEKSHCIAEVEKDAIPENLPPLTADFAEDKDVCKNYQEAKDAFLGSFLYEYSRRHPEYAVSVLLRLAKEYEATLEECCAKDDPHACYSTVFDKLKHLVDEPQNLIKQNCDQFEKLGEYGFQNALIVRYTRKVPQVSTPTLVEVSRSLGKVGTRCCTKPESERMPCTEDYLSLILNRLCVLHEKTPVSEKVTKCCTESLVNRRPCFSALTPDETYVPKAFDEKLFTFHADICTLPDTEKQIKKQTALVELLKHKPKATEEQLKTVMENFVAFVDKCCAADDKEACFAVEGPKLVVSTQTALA

On to `COc1ccc(NN2C(C(O)c3ccc(F)cc3)C=CC3C(=O)N(C4CCCCC4)C(=O)C32)cc1` (stereo not given), for which the composite z-score is 0.861 in assay [1]; 0.183 in assay [3]; -0.0161 in [4]; 0.649 in assay [5]; 1.39 in assay [6]; 0.0892 in assay [7]. The values for the composite z-score in assay [8], in [9] and in assay [10] were 1.29, -0.0299 and 1.13, respectively. In addition, the composite Z-score in assay [2] is -0.0189 (inactive).

For the molecule `C=C(C(=O)CC[C@@H](OC(=O)c1ccccc1-c1ccccc1C(=O)O)c1ccc(OCCO)cc1)C(C)C`, the composite z-score in assay [1] is 0.0832; in assay [3] it was 0.169; in assay [4] it was -0.0876; in assay [5] it was 0.801; in assay [6], 0.393; in assay [7], -0.0004. Also, the values for the composite z-score in assay [8], in [9] and in assay [10] were 0.929, 0.639 and 0.94, respectively. The composite Z-score in assay [2] was -0.32 (inactive).

As for `C=CCOC(=O)[C@@H]1[C@H]2C(=O)O[C@H](c3ccccc3)[C@H](c3ccccc3)N2[C@H](c2ccc(OCCOC(=O)[C@@H]3C[C@@H]4C(=O)N[C@@H](CC(C)C)C(=O)N4[C@@H]3c3ccc(O)cc3)cc2)[C@@]12C(=O)Nc1ccc(I)cc12`, the composite z-score was -0.766 in assay [1]; 1.3 in assay [3]; 0.443 in assay [4]; 0.536 in [5]; 1.37 in assay [6]; 0.166 in [7]. Besides, the composite z-score in [8] amounted to 1.28; in assay [9], 1.1; in [10] it was 1.17. Also, in [2], the composite Z-score was 0.207 (inactive).

For `C=CCNC(=O)[C@@H]1[C@H]2C(=O)O[C@H](c3ccccc3)[C@H](c3ccccc3)N2[C@H](c2ccc(OCCO)cc2)[C@@]12C(=O)Nc1ccc(C#CC3=CCCCC3)cc12`, the composite z-score is 0.806 in assay [1]; 0.0493 in [3]; -0.145 in [4]; 0.512 in assay [5]; 1.33 in assay [6]; 0.402 in assay [7]. For the same molecule, the composite z-score in assay [8] came out at 1.3; in [9] it was 0.0821; in assay [10], 1.14. Besides, the composite Z-score in assay [2] is 0.653 (inactive).

Regarding `COc1ccc([Si](C)(C)[C@H]2[C@H](CC(=O)N3CCC[C@H]3CO)O[C@@]3(C(=O)N(C)c4ccccc43)[C@@H]2C)cc1`, the composite z-score in assay [1] is 0.728; in assay [3], 0.103; in assay [4], -0.103; in [5], 0.487; in assay [6], 0.459; in assay [7], 0.378. In addition, the composite z-score in assay [8] worked out at 0.646; in assay [9] it was 0.808; in [10] it was 0.119. Besides, the composite Z-score in assay [2] is 1.38 (inactive).

`O=C1c2ccccc2[C@](Cc2ccccc2I)(C(=O)NCCN2CCOCC2)[C@H](c2ccc(CO)cc2)N1Cc1ccccc1C(F)(F)F`: the composite z-score is 0.543 in assay [1]; -0.0014 in [3]; -0.0771 in assay [4]; 0.594 in [5]; 2.09 in assay [6]; 0.329 in [7]. Moreover, the composite z-score was 1.29 in [8], -0.408 in [9] and 1.13 in assay [10]. In addition, in [2], the composite Z-score is -0.0238 (inactive).

For `COC(=O)[C@]1(Cc2ccccc2CN=[N+]=[N-])N=C(c2ccc(OCCCO)cc2)O[C@@H]1c1ccccc1N=[N+]=[N-]`, the composite z-score was -0.427 in assay [1]; 0.0026 in [3]; 0.015 in [4]; 0.518 in [5]; 0.999 in assay [6]; 1.47 in [7]. In addition, the composite z-score in assay [8] came out at 0.163; in [9] it was 0.62; in assay [10], 0.91. In [2], the composite Z-score is -0.741 (inactive).

With `Cc1ccc(S[C@]2(C(=O)NC(C)C)CC(=O)N(Cc3ccccc3)[C@@H]2c2ccc(CO)cc2I)cc1`, the composite z-score in [1] was -0.437; in assay [3] it was -0.229; in assay [4], -0.227; in assay [5] it was 0.784; in [6], 1.79; in assay [7], 0.532. Also, the composite z-score in assay [8] is 0.636; in assay [9], -2.55; in assay [10] it was -0.639. Besides, in assay [2], the composite Z-score is -0.0142 (inactive).

As to `C[C@]12C(=O)N(CCO)[C@@H]3C(=O)N(c4ccc(Cl)cc4)CC=CC31O[C@@H]1/C=C\CCCOC(=O)C12` (stereo not given in full), the composite z-score in assay [1] was 0.575; in [3], -0.183; in [4], -0.0798; in assay [5], 0.883; in assay [6] it was -0.485; in [7], -0.0785. In addition, the composite z-score in assay [8] is -0.0284; in assay [9], -1.62; in [10] it was -0.263. Further, the composite Z-score in [2] is 0.0414 (inactive).

In the case of `C=CC[C@H](O)c1ccc(O)c2ccccc12`, the composite z-score in assay [1] is -0.491; in assay [3] it was 0.037; in assay [4], -0.0904; in assay [5] it was 0.421; in assay [6], 1.63; in assay [7], 0.0233. For the same molecule, the composite z-score amounted to 1.06 in [8], 1.4 in assay [9] and 0.79 in [10]. For the same molecule, the composite Z-score in assay [2] was 0.579 (inactive).

Regarding `CN(C)CCCC[C@@H]1NC(=O)[C@H]2C[C@@H](C(=O)NCCCCCCNC(=O)CS)[C@@H](c3cccc(OCCO)c3)N2C1=O`, the composite z-score in [1] was 0.105; in assay [3], -0.195; in assay [4], -0.105; in [5], 0.249; in assay [6], 1.01; in assay [7] it was 0.586. The composite z-score in [8] is 0.378; in [9], -0.0352; in assay [10], 0.847. The composite Z-score in [2] was 0.333 (inactive).

In the case of `C=CC[C@]1(C(=O)NCC(O)CO)N=C(c2ccc(OCCCO)cc2)O[C@H]1c1ccccc1CN=[N+]=[N-]` (stereo not given in full), the composite z-score was 0.0838 in assay [1]; -0.0362 in assay [3]; -0.0357 in assay [4]; 0.522 in assay [5]; 3.12 in assay [6]; 0.988 in assay [7]. For the same molecule, the composite z-score in [8] is 0.605; in assay [9] it was -1.33; in [10] it was 0.148. In addition, the composite Z-score in assay [2] was 0.58 (inactive).

As to `C=CC[C@@]1(C(=O)NCCCOC)N=C(c2ccc(OCCCO)cc2)O[C@@H]1c1ccccc1CN=[N+]=[N-]`, the composite z-score was 0.829 in assay [1]; 0.518 in [3]; -0.108 in assay [4]; 0.596 in assay [5]; 2.61 in assay [6]; 0.159 in assay [7]. The composite z-score in [8] stood at 1.29; in assay [9] it was 0.0984; in assay [10], 1.08. For the same molecule, the composite Z-score in assay [2] is 0.202 (inactive).

In the case of `CCCCN1CC=CC23O[C@@H]4/C=C\CCC(C)OC(=O)C4[C@H]2C(=O)N(CCO)[C@@H]3C1=O` (stereo not given in full), the composite z-score in [1] is 0.197; in assay [3], -0.0745; in assay [4], -0.101; in [5], 0.97; in assay [6] it was 2.47; in assay [7], 1.49. Also, the composite z-score was 0.852 in assay [8], -0.789 in assay [9] and -0.833 in assay [10]. Besides, the composite Z-score in assay [2] is 2.55 (inactive).

In the case of `[N-]=[N+]=NCc1ccccc1[C@H]1OC(c2ccc(OCCCO)cc2)=N[C@@]1(Cc1ccccc1N=[N+]=[N-])C(=O)O`, the composite z-score turned out to be 0.892 in [1]; 0.297 in assay [3]; 0.0889 in assay [4]; 0.63 in assay [5]; 1.43 in assay [6]; 0.455 in [7]. The composite z-score was 1.33 in [8], 0.0332 in assay [9] and 1.14 in [10]. In assay [2], the composite Z-score was 0.59 (inactive).

As for `COCCOC(=O)N1C(=O)[C@@]2(c3cc(C#CCNC(N)=O)ccc31)[C@H](c1ccccc1OCCO)N1[C@H](c3ccccc3)[C@H](c3ccccc3)OC(=O)[C@H]1[C@@H]2C(=O)N1CCCCCCC1`, the composite z-score in assay [1] is 0.0576; in assay [3] it was 0.0556; in [4], -0.121; in assay [5], 0.447; in assay [6] it was 0.75; in assay [7], 1.41. For the same molecule, the composite z-score in assay [8] amounted to 1.32; in assay [9] it was 0.354; in assay [10], 1.12. Further, the composite Z-score in [2] was 0.627 (inactive).
